The values below come from PMC4552634, “A New Set of Chemical Starting Points with Plasmodium falciparum Transmission-Blocking Potential for Antimalarial Drug Discovery” (PLoS ONE, 2015).

As usually defined, the % Inhibition is the relative decrease from the control value, in per cent.

Each structure is given as a SMILES string. Out of some 13,000 compounds screened, about 3,200 (25%) showed an effect of 50% or more. The list shows a part of the results.

This experiment deals with P. falciparum stage V gametocytes. Set-up: BacTiter-Glo ATP luminescence viability of purified stage V gametocytes in 384-well plates, per cent inhibition versus DMSO. The settings on record: 48 h, 5 µM; inhibitor.
For `CCCc1cc(NCC)nc(Nc2ccc(C)cc2)n1` [TCMDC-134013], the “% Inhibition” value is listed as -22.6%.
As to `O=C(NC1CCN(Cc2ccc3c(c2)OCCO3)CC1)c1ccc(-c2cccc(Cl)c2)s1` [TCMDC-134338], the “% Inhibition” value is on record as 2.147%.
Under `COc1ccc2nc3cc(Cl)ccc3c(NCc3ccccc3)c2c1.Cl` [TCMDC-137663] stands -68.8%; under `CC(C)C1=CC(=NOS(=O)(=O)c2ccccc2)C=C(C(C)C)C1=O` [TCMDC-124172], -30.75%.
As for `Cc1ccc2nc(-c3ccc(C=CC(=O)NCc4ccc(Cl)c(Cl)c4)cc3)[nH]c2c1` [TCMDC-140402], the “% Inhibition” value is -29.51%.
`Cc1cc(N(C)CCN(C)C)nc(Nc2ccc(Cl)cc2)n1` [TCMDC-137008]: the “% Inhibition” value is recorded as 22.54%.
For the compound `COc1ccc(-c2cnc3ccc(NCCCO)nn23)cc1OC` [TCMDC-136683], the “% Inhibition” value is on record as 53.42%.
In the case of `CCCN(CCC)S(=O)(=O)c1ccc(C(=O)N2CCC(C(=O)OCC)CC2)cc1` [TCMDC-139301] it was 16.88%; in that of `CCN(c1ccccc1)S(=O)(=O)c1ccc(OC)c(NC(=O)c2cccc(C(F)(F)F)c2)c1` [TCMDC-125343], 14.96%; in that of `CC(=O)Nc1nc(C)c(-c2csc(Nc3ccc(Cl)cc3)n2)s1` [TCMDC-123995], -35.56%.
Under `COc1ccc2nccc(N(C)CC3(O)CCN(CC(O)c4ccc5c(c4)NC(=O)CS5)CC3)c2n1` (centres unmarked) [TCMDC-141471] stands 38.6%; under `O=C(/C=C/c1ccc(Cl)c(Cl)c1)NCCCCCN1CCCN(C(=O)Nc2ccc(Cl)c(C(F)(F)F)c2)CC1` [TCMDC-135762], -47.47%; under `CC(Oc1cccc(Cl)c1)C(=O)N1CCc2ccccc21` (centres unmarked) [TCMDC-123685], -22.19%.
In the case of `N=C(N)Nc1nc(-c2ccc(NC(=O)Nc3cccc(-c4csc(NC(=N)N)n4)c3)cc2)cs1` [TCMDC-139559] it was 111.8%; in that of `COc1ccc2ncc(F)c(NC(=O)C3CCC(NCc4cc5cc(F)cc(F)c5[nH]4)CC3)c2n1` (stereo not drawn) [TCMDC-136455], 25.24%.
On to `Oc1cccc(-c2nc(-c3ccccc3)c(-c3ccc(Oc4ccc(-c5[nH]c(-c6cccc(O)c6)nc5-c5ccccc5)cc4)cc3)[nH]2)c1` [TCMDC-125666], for which the “% Inhibition” value is given as -19.27%.
In the case of `COc1ccc(-c2cc(-c3ccc(S(C)(=O)=O)cc3)cnc2N)cn1` [TCMDC-133351], the “% Inhibition” value is on record as 104.2%.
In the case of `O=C(Nc1ccc2c(c1)CCN2C1CCN(Cc2csc3ccccc23)C1)c1ccco1` (stereo not drawn) [TCMDC-135069] it was 39.32%.
Regarding `COc1cc(-n2cnc3cc(-c4ccc([N+](=O)[O-])cc4)sc3c2=O)ccc1OCCN1CCCC1` [TCMDC-138916], the “% Inhibition” value came to 104.9%.
Under `Cc1ncsc1CCN1C(=O)CC2(C1=O)C(=O)N(Cc1ccccc1)c1ccc(Cl)cc12` (stereo not drawn) [TCMDC-136701] stands 2.069%; under `CCCCCCCCNCc1c(O)ccc2ccccc12` [TCMDC-137606], 26.15%.
Take `COc1ccc(NC(=O)[C@H](Cc2ccccc2)Nc2cc(C)nc(NCC3CCCCC3)n2)cc1` [TCMDC-134929]: the “% Inhibition” value is listed as 14.59%.
With `O=C(NCC1CCN(Cc2cccc(C(F)(F)F)c2)C1)c1cc(-c2cccc(C(F)(F)F)c2)cs1` (stereo not drawn) [TCMDC-134483], the “% Inhibition” value is listed as 53.9%.
Consider `Nc1c2c(nc3ccc(NC(=O)CCCCCc4ccccc4)cc13)CCCC2` [TCMDC-139060], for which the “% Inhibition” value is listed as -0.3465%.
Under `CC(C)(C)NC(=O)C(c1ccc(F)cc1)N(C(=O)c1ccc(CN2CCOCC2)o1)c1ccc(C2CCCCC2)cc1` (centres unmarked) [TCMDC-125562] stands -47.12%; under `Cc1ccn2c(N(Cc3ccccc3)C(=O)c3ccc(Cl)c(Cl)c3)c(-c3ccccc3)nc2c1` [TCMDC-141396], -15.83%.
Turning to `CC(C)C[C@H](NC(=O)c1ccc(OCCN2CCOCC2)cc1)C(=O)N[C@H](/C=N/N1CC(=O)NC1=O)CCc1ccccc1` [TCMDC-136155], the “% Inhibition” value is on record as 17.61%.
`COc1cccc(NC(=O)Nc2cc(-c3ccc4[nH]ncc4c3)cc3c2CNC3=O)c1` [TCMDC-133475]: the “% Inhibition” value amounted to 14.15%.
In the case of `CCN(CC)S(=O)(=O)c1ccc(Cl)c(C(=O)Nc2ccc3nc(C)sc3c2)c1` [TCMDC-124376] it was 33.54%; in that of `O=C(/C=C/c1ccc(C(F)(F)F)cc1)NCCCCCN1CCCN(C(=O)Nc2ccc(Cl)c(C(F)(F)F)c2)CC1` [TCMDC-136105], -22.56%.
In the case of `COc1ccc(CCn2c(=N)c(C(=O)NC3CCCC3)cc3c(=O)n4ccccc4nc32)cc1` [TCMDC-124552] it was 4.624%; in that of `CCOc1ccc(CCCON2C(N)=NC(N)=NC2(C)C)cc1` [TCMDC-131754], 18.76%; in that of `FC(F)(F)c1cccc2c(NN=Cc3ccccc3)ccnc12` [TCMDC-142025], 48.45%.
In the case of `CCc1cn2c3c(cc(C(=O)N[C@@H](Cc4ccccc4)[C@H](O)CNC(C)(C)CCCC(C)C)cc13)N(C)S(=O)(=O)C2` [TCMDC-135400] it was 80.58%; in that of `COc1ccc(NC(=O)Nc2ccc(-c3ccncc3)c(C(F)(F)F)c2)cc1N1CCN(C)CC1` [TCMDC-139213], -9.659%.
Regarding `COc1ccc2c(NN=Cc3ccccn3)ccnc2c1` [TCMDC-142028], the “% Inhibition” value turned out to be -6.659%.
Consider `CCCCN1CC[C@@H](CCC(O)c2ccnc3ccc(OCCC(C)C)cc23)[C@@H](CC)C1` (some centres unmarked) [TCMDC-131481], for which the “% Inhibition” value was 66.25%.
In the case of `O=S(=O)(NCCN1CCCC1)c1cccc(-c2ccccc2CNC2Cc3ccccc3C2)c1` [TCMDC-132212] it was 102.4%; in that of `COc1ccc2nccc([C@@H](O)CN3CCC(NCc4nc5c([N+](=O)[O-])cccc5[nH]4)CC3)c2c1` [TCMDC-140982], -2.529%.
For `O=C(NC1CCCCC1)N(Cc1cccc(-c2ccc(CNCCc3ccccc3)cc2)c1)C1CCN(Cc2ccccc2)CC1` [TCMDC-140629], the “% Inhibition” value was 110.5%.
Under `COc1ccc(OCCON)cc1` [TCMDC-123473] stands 14.77%.
Turning to `C=CCOC(=O)N1CCC(CNCc2cccc(-c3ccc(-c4nc5cccc(C)c5[nH]4)s3)c2)C1.O=C(O)C(F)(F)F` (stereo not drawn) [TCMDC-133043], the “% Inhibition” value is 63.05%.
In the case of `O=C(NC1CCCCC1)N(Cc1ccc(-c2cccc(CNC3CCCC3)c2)cc1)C1CCN(Cc2ccccc2)CC1` [TCMDC-140638] it was 83.36%.
In the case of `O=C(NCc1cccc(C(F)(F)F)c1)C1CCCN(C(=O)c2ccc(O)c(-c3ccc(Cl)c(Cl)c3)c2)C1` (centres unmarked) [TCMDC-140885], the “% Inhibition” value came out at 20.85%.
`CCC(=O)c1cc(C(=O)NCCc2cccc(OC)c2)ccc1OC` [TCMDC-140139]: the “% Inhibition” value is 9.268%.
Under `O=C(/C=C/c1ccc(Cl)c(Cl)c1)NCCCCCN1CCC(NC(=O)Nc2cc(Cl)cc(Cl)c2)CC1` [TCMDC-135727] stands -63.17%; under `COc1cccc2cc(C(=O)N[C@@H](CC(C)C)C(=O)N[C@H](/C=N/NC(=O)c3ccccc3)Cc3cnc[nH]3)oc12` [TCMDC-135820], 40.86%.
With `CCCCC(=O)N(CCOC)Cc1ccc(-c2ccc(CNCCC)cn2)cc1` [TCMDC-141536], the “% Inhibition” value worked out at 72.35%.
Under `CCCCCCCCS(=O)(=O)NCCCC1CCN(CCCCCNC(=O)C=Cc2ccc(Cl)c(Cl)c2)CC1` [TCMDC-139588] stands 108.5%; under `O=C(N[C@@H](Cc1ccccc1)CN1CCC(Oc2ccc(F)cc2)CC1)c1ccc(OCCCN2CCCCC2)cc1` [TCMDC-135416], 28.27%.
Under `Cc1ccc(Sc2ccc(NC(=O)CN3CCN(C(=O)c4ccco4)CC3)cc2)cc1C` [TCMDC-124861] stands 2.666%; under `CN(c1ccc(NC(=O)Nc2cccc(Cl)c2)cc1)c1ccnc(N)n1` [TCMDC-138782], 0.5988%; under `COc1ccc(C(=O)N2CCC(CN3CCOC(c4ccccc4)(c4ccccc4)C3)CC2)cc1` [TCMDC-136347], 57.99%.
On to `O=[N+]([O-])c1ccccc1/C=N/Nc1ccnc2ccc(C(F)(F)F)cc12` [TCMDC-142044], for which the “% Inhibition” value is recorded as -33.57%.
Under `CCCCCn1c(Sc2ccc(C#N)c([N+](=O)[O-])c2)nnc1-c1ccc(OC)cc1` [TCMDC-135603] stands 31.95%; under `O=C(NCc1ccc(Cl)c(Cl)c1)c1ccc(-c2nc3ccc(F)cc3[nH]2)cc1` [TCMDC-140448], -30.61%.
For the compound `CCNc1cc(C(=O)N[C@@H](Cc2ccccc2)[C@H](O)CNC(C)(C)CCCC(C)C)cc(N2CCCCS2(=O)=O)c1` [TCMDC-135211], the “% Inhibition” value is on record as 24.29%.
With `CN(C)CCn1c(=N)n(CC(O)c2ccc(Cl)c(Cl)c2)c2ccccc21` (stereo not drawn) [TCMDC-125810], the “% Inhibition” value was determined as 59.92%.
Under `O=C(/C=C/c1cccc(Cl)c1)Nc1ccc2nc(CN3CCCC3)ccc2c1` [TCMDC-135628] stands -49.28%; under `CN1CCCN(Cc2cccc(-c3cccc(NS(=O)(=O)c4cccc5cccnc45)c3)c2)CC1` [TCMDC-136482], 22.96%; under `Cc1cnc(N)c(/C=C/c2cncc(C(=O)NCCc3ccc(Cl)cc3Cl)c2)c1` [TCMDC-134509], -9.663%.
For `CC1(C)N=C(N)N=C(N)N1c1ccc(Oc2ccccc2)cc1` [TCMDC-137712], the “% Inhibition” value is reported as 1.861%.
In the case of `COc1ccccc1C1CN(Cc2coc3ccccc3c2=O)Cc2ccccc2O1` (stereo not drawn) [TCMDC-124669], the “% Inhibition” value is on record as 4.679%.
As for `O=C(NCCc1ccc(Cl)c(Cl)c1)C1CCCN(C(=O)c2ccc(O)c(-c3ccc(Cl)c(Cl)c3)c2)C1` (centres unmarked) [TCMDC-140892], the “% Inhibition” value turned out to be -3.917%.
Take `Nc1ccc2c(N)c3ccccc3nc2c1` [TCMDC-132034]: the “% Inhibition” value is 26.54%.
`O=S(=O)(c1ccccc1OC(F)(F)F)C1CC2CCC(C1)N2S(=O)(=O)c1cccc(C(F)(F)F)c1` (stereo not drawn) [TCMDC-134266]: the “% Inhibition” value was 7.024%.
In the case of `O=S(=O)(Nc1cccc(CCN2CCC(N3CCCCC3)CC2)c1)c1cccc2cccnc12` [TCMDC-134074] it was 50.45%; in that of `CCOc1cc(C(=O)NCC2CCN(CC3CCCCC3)CC2)ccc1-c1nc2ccc(Cl)cc2[nH]1` [TCMDC-140914], -32.49%; in that of `CCCCN(CCCC)Cc1cc(N(C)c2ccc([N+](=O)[O-])cn2)ccc1O` [TCMDC-137484], -6.258%.
Regarding `Cc1c(CNCCN2CCCCC2)c(C(=O)O)c(C)n1Cc1ccc(Cl)cc1` [TCMDC-125269], the “% Inhibition” value was 31.51%.
In the case of `Cc1cccc(Cn2ccc3c4c(N)nc(N)nc4ccc32)c1` [TCMDC-137814] it was 60.36%.
In the case of `Cc1cc(NCCC(=O)Nc2ccccc2)nc(NCCc2ccccc2)n1` [TCMDC-134772] it was 51%; in that of `COc1cccc(-c2ccc(C(=O)NCC3CCCN(Cc4cccc(C(F)(F)F)c4)C3)s2)c1` (stereo not drawn) [TCMDC-134361], 72.66%; in that of `O=C(N[C@@H](Cc1cc(F)cc(F)c1)[C@H](O)CNCc1cccc(C(F)(F)F)c1)c1cc(C2CCCC2)cc(N2CCCC2=O)c1` [TCMDC-134677], 4.624%.
